From PubChem BioAssay (NCATS)
Calls of active or inactive are those of the source. The call rests on the fitted dose curve.

Experiment: qHTS drug screen for cell cycle checkpoint inhibitors in PARPi-resistant BRCA-mutant ovarian cancer cell lines. (AID 1963452)
Settings: PEO1/OlaR viability, CellTiter-Glo luminescence, 96 h; stronger effect = lower value
Method in brief: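 PEO1, PEO4 and PEO1/OlaR ovarian cancer cells, 600 per well, exposed 96 h at 37C to a dilution series. Viability read by CellTiter-Glo luminescence, normalized to DMSO and empty wells; activity summarized as Z-AUC.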

| SMILES | Z-AUC |
| --- | --- |
| CCc1ccc(N(CC(C)C)S(=O)(=O)c2ccc(OCC3CCOCC3)c(CO)c2)cc1 | -1.27 (inactive) |
| O=C(Nc1ccc(-c2ccnc(Nc3ccc(N4CCOCC4)cc3)n2)cc1)[C@@H]1CCCN1 | -0.466 (inactive) |
| CC[C@@]1([C@@H]2O[C@@H]([C@H]3O[C@@](O)(CO)[C@H](C)C[C@@H]3C)C[C@@H]2C)CC[C@H]([C@]2(C)CCC3(C[C@H](O)[C@@H](C)[C@@H]([C@@H](C)[C@@H](OC)[C@H](C)C(=O)O)O3)O2)O1 (some centres undefined) | -0.884 (inactive) |
| O=C(/C=C/c1ccc(Cl)cc1)N1CCC2(CC1)CN(Cc1ccc(Cl)c(Cl)c1)C(=O)O2 | 1.05 (inactive) |

Same assay, conditions: PEO1/OlaR viability, CellTiter-Glo luminescence, 96 h; measured here: PEO1 parental Z-AUC; stronger effect = lower value

| SMILES | Z-AUC |
| --- | --- |
| CCc1ccc(N(CC(C)C)S(=O)(=O)c2ccc(OCC3CCOCC3)c(CO)c2)cc1 | -0.28 |
| O=C(Nc1ccc(-c2ccnc(Nc3ccc(N4CCOCC4)cc3)n2)cc1)[C@@H]1CCCN1 | 0.455 |
| CC[C@@]1([C@@H]2O[C@@H]([C@H]3O[C@@](O)(CO)[C@H](C)C[C@@H]3C)C[C@@H]2C)CC[C@H]([C@]2(C)CCC3(C[C@H](O)[C@@H](C)[C@@H]([C@@H](C)[C@@H](OC)[C@H](C)C(=O)O)O3)O2)O1 (some centres undefined) | -0.753 |
| CC(C)NC(=O)C1CCC(n2c(NC(=O)c3ccc(F)cc3)nc3ccc(CN4CCC(C(C)(C)O)CC4)cc32)CC1 (centres undefined) | -1.17 |
| O=C(/C=C/c1ccc(Cl)cc1)N1CCC2(CC1)CN(Cc1ccc(Cl)c(Cl)c1)C(=O)O2 | -0.18 |

Same assay, conditions: PEO1/OlaR viability, CellTiter-Glo luminescence, 96 h; measured here: PEO4 Z-AUC; stronger effect = lower value

| SMILES | Z-AUC |
| --- | --- |
| CCc1ccc(N(CC(C)C)S(=O)(=O)c2ccc(OCC3CCOCC3)c(CO)c2)cc1 | -0.861 |
| O=C(Nc1ccc(-c2ccnc(Nc3ccc(N4CCOCC4)cc3)n2)cc1)[C@@H]1CCCN1 | 0.0561 |
| CC[C@@]1([C@@H]2O[C@@H]([C@H]3O[C@@](O)(CO)[C@H](C)C[C@@H]3C)C[C@@H]2C)CC[C@H]([C@]2(C)CCC3(C[C@H](O)[C@@H](C)[C@@H]([C@@H](C)[C@@H](OC)[C@H](C)C(=O)O)O3)O2)O1 (some centres undefined) | -1.58 |
| CC(C)NC(=O)C1CCC(n2c(NC(=O)c3ccc(F)cc3)nc3ccc(CN4CCC(C(C)(C)O)CC4)cc32)CC1 (centres undefined) | -1.3 |
| O=C(/C=C/c1ccc(Cl)cc1)N1CCC2(CC1)CN(Cc1ccc(Cl)c(Cl)c1)C(=O)O2 | 0.00813 |
